Test results from PubChem BioAssay (Tox21).
Records with an inconclusive call do not appear. Entries that show only a call come without a potency. A structure can be active in one record and inactive in another. Calls of active or inactive are those of the source. Unless noted, the call rests on the fitted dose curve.

How the values were obtained:
[1] = Nuclear factor erythroid 2-related factor 2/antioxidant responsive element (Nrf2/ARE) small molecule agonists: luciferase reporter gene qHTS assay in human keratinocytes (AID 1919969); further: nearly all actives have a fitted effect of over 35% in size; further: potency means the concentration at half of the fitted maximal effect
[2] = molecular target: Gonadotropin-releasing hormone receptor (Homo sapiens) (UniProt P30968); experiment: Human gonadotropin-releasing hormone receptor (GnRHR) small molecule agonists, calcium flux assay in GnRHR-HEK293 cells (AID 1920063); further: nearly all actives have a fitted effect of over 35% in size
Outline: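 Agonist mode: compounds at 15 concentrations, in triplicate, went onto calcium dye-loaded GnRHR-HEK293 cells. Intracellular calcium was then followed as 480/540 nm fluorescence at 1 s intervals over 3 min.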

[3] = molecular target: KiSS-1 receptor (Homo sapiens) (UniProt Q969F8); experiment: Human kisspeptin (KISS1R) small molecule agonists, calcium flux assay in KISS1R-HEK293 cells (AID 1920064; active means well fitted activation curve with a large enough effect in the repeat runs)
Outline: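 Agonist mode: intracellular calcium rise tracked at 1 s intervals over 3 min (480/540 nm) immediately after compound addition to dye-loaded KISS1R-HEK293 stable cells. Each compound tested at 15 concentrations in triplicate.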

[4] = G protein-coupled receptor (GPCR) small molecule agonists, calcium flux assay: HEK293 wild type cell line counter screen (AID 1920065)
Outline: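 Calcium flux counter screen: compound added in agonist mode at 15 concentrations in triplicate to dye-loaded parental HEK293 cells. Fluorescence (480/540) read kinetically for 3 min; ATP served as positive control.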

[5] = p53 small molecule agonists, cell-based qHTS assay with human liver microsomes: qHTS cell viability counter screen (AID 1963579); further: nearly all actives have a fitted effect of over 45% in size; further: potency means the concentration at half of the fitted maximal effect
Outline: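 Cells carrying the p53 response-element beta-lactamase reporter are treated for 16 h at 37 C with test compounds in the presence of human liver microsomes and NADPH (both 0.5 mg/mL final); ATP-based CellTiter-Glo luminescence then reports viability.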

[6] = p53 small molecule agonists, cell-based qHTS assay with rat liver microsomes: qHTS cell viability counter screen (AID 1963580); further: nearly all actives have a fitted effect of over 45% in size; further: potency means the concentration at half of the fitted maximal effect
Outline: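 Luminescent ATP readout (CellTiter-Glo, 30 min at room temperature) reports viability of p53RE-bla HCT-116 cells after 16 h at 37 C with test compounds under metabolic activation by rat liver microsomes and NADPH at 0.5 mg/mL final each.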

[7] = molecular target: 5-hydroxytryptamine receptor 2A (Homo sapiens) (UniProt P28223); experiment: 5-hydroxytryptamine receptor 2A (HTR2A) small molecule agonists, cell-based qHTS assay (AID 1963587); further: nearly all actives have a fitted effect of over 30% in size; further: potency means the concentration at half of the fitted maximal effect
Outline: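 HTR2A-CHO cells, plated 18 h at 37 C/5% CO2, dye-loaded 1 h at 37 C; compounds in DMSO added by pin tool (agonist mode). Intracellular calcium flux read as kinetic fluorescence on FDSS over 2 min at 1 s intervals.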

[8] = molecular target: Muscarinic acetylcholine receptor M1 (Homo sapiens) (UniProt P11229); experiment: Cholinergic receptor muscarinic 1 (CHRM1) small molecule antagonists, cell-based qHTS assay (AID 1963588); further: nearly all actives have a fitted effect of over 40% in size; further: potency means the concentration at half of the fitted maximal effect
Outline: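 Compounds were tested at 15 concentrations in three independent runs. Dye-loaded CHRM1-CHO cells were exposed 5 min at room temperature before stimulation by acetylcholine added at 50nM. Intracellular calcium was read kinetically on FDSS for 3 min.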

[9] = molecular target: Muscarinic acetylcholine receptor M1 (Homo sapiens) (UniProt P11229); experiment: Cholinergic receptor muscarinic 1 (CHRM1) small molecule agonists, cell-based qHTS assay (AID 1963589); further: nearly all actives have a fitted effect of over 35% in size
Outline: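 Agonist-mode calcium-flux screen: compounds at 15 concentrations, three independent runs, were pin-transferred onto dye-loaded human CHRM1-CHO cells. Fluorescence was then recorded kinetically every second over minutes.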

[10] = molecular target: D(2) dopamine receptor (Homo sapiens) (UniProt P14416); experiment: Dopamine D2 receptor (DRD2) small molecule antagonists, cell-based qHTS assay (AID 1963595; active means well fitted inhibition curve with a large enough effect in the signal ratio in the repeat runs, with a control signal flat; the % refers to the signal ratio; further: potency means the concentration at half of the fitted maximal effect)
Outline: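 Antagonism was scored as restored cAMP in HEK293-DRD2 cells. These cells were stimulated with 200 nM NKH477 and 12 nM quinpirole for 30 min at room temperature, in the presence of 0.1 mM Ro20-1724.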

[11] = p53 small molecule agonists, cell-based qHTS assay: qHTS cell viability counter screen (AID 1963581); further: nearly all actives have a fitted effect of over 45% in size; further: potency means the concentration at half of the fitted maximal effect
Outline: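 Counter screen read by CellTiter-Glo luminescence (ATP content, 30 min at room temperature), run in the same wells as the beta-lactamase reporter read. HCT-116 p53RE-bla cells saw compounds for 16 h at 37 C.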

[12] = molecular target: 5-hydroxytryptamine receptor 2A (Homo sapiens) (UniProt P28223); experiment: 5-hydroxytryptamine receptor 2A (HTR2A) small molecule antagonists, cell-based qHTS assay (AID 1963586); further: nearly all actives have a fitted effect of over 45% in size; further: potency means the concentration at half of the fitted maximal effect
Outline: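 CHO cells stably expressing human HTR2A were plated for 18 h at 37 C, then loaded with calcium dye for 1 h. Compounds were preincubated 5 min at room temperature before DOI (4 nM solution) was added. Kinetic fluorescence was read for 3 min.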

[13] = cAMP Responsive Elements (CRE) small molecule agonists, cell-based qHTS assay (AID 1963590)
Outline: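 Agonist mode: compound added to CRE-bla HEK 293T cells (2,000/well, 18 h after plating) for 3 h at 37 C/5% CO2. Reporter activity detected via FRET beta-lactamase substrate, 2 h room-temperature loading.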

[14] = cAMP Responsive Elements (CRE) small molecule antagonists, cell-based qHTS assay (AID 1963591; active means well fitted inhibition curve with a large enough effect in the signal ratio in the repeat runs, not every such curve was filed as active; the % refers to the signal ratio)
Outline: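 Antagonist mode: compounds are added alongside the adenylyl cyclase activator NKH477 (0.25 uM final) to CRE-bla HEK293T cells for 3 h. LiveBLAzer FRET substrate, 2 h at room temperature, reports bla expression.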

[15] = molecular target: Beta-2 adrenergic receptor (Homo sapiens) (UniProt P07550); experiment: Adrenergic beta2 receptor (ADRB2) small molecule antagonists, cell-based qHTS assay (AID 1963592); further: nearly all actives have a fitted effect of over 50% in size; further: potency means the concentration at half of the fitted maximal effect
Outline: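 Assay format: CHO-ADRB2 cells, 18-20hr seeding at 37C/5% CO2, then compound plus 1nM isoproterenol agonist mix for 0.5hr RT. Homogeneous time-resolved fluorescence cAMP detection after 1hr, expressed as 665/615 nm ratio.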

[16] = molecular target: Beta-2 adrenergic receptor (Homo sapiens) (UniProt P07550); experiment: Adrenergic beta2 receptor (ADRB2) small molecule agonists, cell-based qHTS assay (AID 1963593);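 further: CHO cells stably overexpressing human ADRB2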
Outline: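 CHO cells stably over-expressing ADRB2 were plated overnight at 37C, then dosed with compounds plus a stimulation mix containing 100uM IBMX and 25uM Ro-20-1724 for 0.5hr at room temperature. cAMP was measured by HTRF competition, 1hr.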

[17] = molecular target: D(2) dopamine receptor (Homo sapiens) (UniProt P14416); experiment: Dopamine D2 receptor (DRD2) small molecule agonists, cell-based qHTS assay (AID 1963594); further: nearly all actives have a fitted effect of over 35% in size
Outline: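 HEK293 cells stably expressing DRD2 were cultured 24 h at 37 C, then given Ro20-1724 (0.1 mM final) and compounds for 10 min at room temperature. NKH477 (200nM) was then added for 30 min. cAMP was read by HTRF.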

[18] = p53 small molecule agonists, cell-based qHTS assay with human liver microsomes (AID 1963577)
Outline: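 Compounds act here after metabolic activation: human liver microsomes and NADPH, both at 0.5 mg/mL final, were co-added to p53RE-bla cells. Incubation ran 16 h at 37 C, followed by LiveBLAzer detection.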

[19] = p53 small molecule agonists, cell-based qHTS assay with rat liver microsomes (AID 1963578)
Outline: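 Read-out is beta-lactamase reporter fluorescence (LiveBLAzer, 2 h, room temperature, dark) in p53RE-bla cells treated 16 h at 37 C with compound, rat liver microsomes and NADPH, both 0.5 mg/mL final.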

[20] = p53 small molecule agonists, cell-based qHTS assay (AID 1963582; active means well fitted activation curve with a large enough effect in the signal ratio in the repeat runs, not every such curve was filed as active; the % refers to the signal ratio)
Outline: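 Read-out is beta-lactamase FRET fluorescence after 2 h at room temperature with LiveBLAzer B/G substrate. p53 response element-bla cells were treated 16 h at 37 C with compounds in DMSO, added 5 h after seeding.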

Beta-2 adrenergic receptor (Homo sapiens), sequence (P07550 whole entry, looked up): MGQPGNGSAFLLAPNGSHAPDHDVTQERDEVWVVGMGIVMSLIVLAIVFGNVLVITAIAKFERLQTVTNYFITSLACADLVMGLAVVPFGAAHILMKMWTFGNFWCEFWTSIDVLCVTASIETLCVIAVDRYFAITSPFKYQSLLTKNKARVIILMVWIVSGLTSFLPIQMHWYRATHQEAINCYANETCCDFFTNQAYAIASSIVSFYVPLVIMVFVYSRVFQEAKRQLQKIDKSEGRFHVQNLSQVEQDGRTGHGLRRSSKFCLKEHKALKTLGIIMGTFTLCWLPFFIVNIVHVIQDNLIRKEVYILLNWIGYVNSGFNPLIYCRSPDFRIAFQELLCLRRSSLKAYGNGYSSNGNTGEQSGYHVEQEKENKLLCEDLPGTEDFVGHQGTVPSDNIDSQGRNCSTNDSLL
Muscarinic acetylcholine receptor M1 (Homo sapiens), sequence (P11229 whole entry, looked up): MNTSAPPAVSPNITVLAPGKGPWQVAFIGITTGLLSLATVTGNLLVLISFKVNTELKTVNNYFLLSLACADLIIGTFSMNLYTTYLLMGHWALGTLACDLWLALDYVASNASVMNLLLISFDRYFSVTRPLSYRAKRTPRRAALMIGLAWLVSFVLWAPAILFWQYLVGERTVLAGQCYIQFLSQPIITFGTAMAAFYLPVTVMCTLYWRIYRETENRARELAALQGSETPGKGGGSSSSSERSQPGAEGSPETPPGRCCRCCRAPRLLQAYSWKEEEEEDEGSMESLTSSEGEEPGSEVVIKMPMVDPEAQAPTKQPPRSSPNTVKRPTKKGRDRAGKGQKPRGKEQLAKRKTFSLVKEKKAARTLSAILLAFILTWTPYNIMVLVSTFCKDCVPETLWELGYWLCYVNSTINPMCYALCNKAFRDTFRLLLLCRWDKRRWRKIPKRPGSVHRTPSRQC
D(2) dopamine receptor (Homo sapiens), sequence (P14416 whole entry, looked up): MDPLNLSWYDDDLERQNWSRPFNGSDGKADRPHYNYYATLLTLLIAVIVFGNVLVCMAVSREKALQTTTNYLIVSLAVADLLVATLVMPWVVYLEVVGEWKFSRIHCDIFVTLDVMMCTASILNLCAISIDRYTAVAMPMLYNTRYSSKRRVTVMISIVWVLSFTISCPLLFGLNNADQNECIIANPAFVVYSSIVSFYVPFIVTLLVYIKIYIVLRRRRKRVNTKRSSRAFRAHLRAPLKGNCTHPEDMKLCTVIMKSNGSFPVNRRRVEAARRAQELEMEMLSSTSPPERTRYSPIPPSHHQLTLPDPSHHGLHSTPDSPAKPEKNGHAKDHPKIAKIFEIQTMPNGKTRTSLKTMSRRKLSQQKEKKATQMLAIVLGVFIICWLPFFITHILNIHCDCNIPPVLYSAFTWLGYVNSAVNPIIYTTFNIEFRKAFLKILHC
KiSS-1 receptor (Homo sapiens), sequence (Q969F8 whole entry, looked up): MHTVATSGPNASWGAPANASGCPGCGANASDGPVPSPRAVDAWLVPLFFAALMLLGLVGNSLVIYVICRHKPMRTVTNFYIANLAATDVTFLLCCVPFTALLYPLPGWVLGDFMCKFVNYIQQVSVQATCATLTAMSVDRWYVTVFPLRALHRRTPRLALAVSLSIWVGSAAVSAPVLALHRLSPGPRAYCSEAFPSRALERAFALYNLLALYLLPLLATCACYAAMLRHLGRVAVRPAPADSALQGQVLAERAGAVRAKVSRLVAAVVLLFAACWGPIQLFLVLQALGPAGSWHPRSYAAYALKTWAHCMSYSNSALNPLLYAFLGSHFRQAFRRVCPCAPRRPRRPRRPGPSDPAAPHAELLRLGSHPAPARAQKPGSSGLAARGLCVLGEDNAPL
5-hydroxytryptamine receptor 2A (Homo sapiens), sequence (P28223 whole entry, looked up): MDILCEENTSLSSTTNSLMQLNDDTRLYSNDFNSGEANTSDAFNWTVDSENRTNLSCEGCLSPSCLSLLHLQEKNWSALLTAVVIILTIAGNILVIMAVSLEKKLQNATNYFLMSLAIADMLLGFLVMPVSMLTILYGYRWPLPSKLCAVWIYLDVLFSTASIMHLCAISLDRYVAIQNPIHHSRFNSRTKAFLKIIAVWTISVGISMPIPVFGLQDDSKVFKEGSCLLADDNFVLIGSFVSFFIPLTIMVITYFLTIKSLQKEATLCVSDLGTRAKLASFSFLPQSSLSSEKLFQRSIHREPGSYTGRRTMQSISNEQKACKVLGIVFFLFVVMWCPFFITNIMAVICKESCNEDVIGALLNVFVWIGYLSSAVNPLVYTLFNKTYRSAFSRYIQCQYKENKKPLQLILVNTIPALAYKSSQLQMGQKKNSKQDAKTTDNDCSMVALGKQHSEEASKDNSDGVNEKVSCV
Gonadotropin-releasing hormone receptor (Homo sapiens), sequence (P30968 whole entry, looked up): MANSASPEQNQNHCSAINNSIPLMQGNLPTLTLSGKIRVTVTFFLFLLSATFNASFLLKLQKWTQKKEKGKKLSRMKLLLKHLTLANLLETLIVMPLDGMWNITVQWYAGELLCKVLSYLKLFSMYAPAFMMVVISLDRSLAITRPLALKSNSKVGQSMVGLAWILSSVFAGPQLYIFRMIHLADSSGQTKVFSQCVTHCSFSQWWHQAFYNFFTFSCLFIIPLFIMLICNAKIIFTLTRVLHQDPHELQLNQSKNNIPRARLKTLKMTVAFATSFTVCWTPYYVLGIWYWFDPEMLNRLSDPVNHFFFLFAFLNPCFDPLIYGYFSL

Row | Compound | Potency [1] | Potency [2] | Potency [3] | Potency [4] | Potency [5] | Potency [6] | Potency [7] | Potency [8] | Potency [9] | Potency [10] | Potency [11] | Potency [12] | Potency [13] | Potency [14] | Potency [15] | Potency [16] | Potency [17] | Potency [18] | Potency [19] | Potency [20]
1 | CC(C)(C)c1cc(/C=C2\SC(=N)NC2=O)cc(C(C)(C)C)c1O | inactive | inactive | inactive | inactive | inactive | inactive | inactive | inactive | inactive | inactive | – | – | – | – | – | – | – | – | – | –
2 | CCCCC(CC)C(=O)OCCOCCOCCOCCOC(=O)C(CC)CCCC (configuration not stated) | inactive | inactive | inactive | inactive | inactive | – | inactive | inactive | inactive | inactive | inactive | inactive | inactive | inactive | inactive | inactive | inactive | – | – | –
3 | CCCCCCOc1ccc(O)cc1 | 21.7 µM (active) | inactive | inactive | inactive | inactive | – | inactive | inactive | inactive | 48.6 µM (active) | – | inactive | – | – | inactive | – | inactive | – | – | –
4 | O=S(=O)(O)c1cc(O)ccc1O | inactive | inactive | inactive | inactive | – | – | inactive | inactive | inactive | inactive | – | – | inactive | inactive | inactive | inactive | – | – | – | –
5 | CCCCCCOC(=O)c1ccc(O)cc1 | 19.4 µM (active) and inactive | – | inactive | inactive | inactive | inactive | inactive | inactive | inactive | – | inactive | – | – | – | inactive | inactive | inactive | inactive | inactive | inactive
6 | CCCCCCCC/C=C\CCCCCCCC(=O)NCc1ccc(O)c(OC)c1 | inactive | inactive | – | inactive | inactive | – | – | inactive | inactive | inactive | inactive | inactive | – | inactive | inactive | – | inactive | inactive | inactive | inactive
7 | CCC1=C[C@@H]2CN(C1)Cc1c([nH]c3ccccc13)[C@@](C(=O)OC)(c1cc3c(cc1OC)N(C)[C@H]1[C@@](O)(C(=O)OC)[C@H](OC(C)=O)[C@]4(CC)C=CCN5CC[C@]31[C@@H]54)C2 | 0.376 µM (active) | inactive | – | – | – | – | – | – | – | – | – | – | – | – | inactive | inactive | inactive | – | – | –
8 | CCCN(CCc1cccs1)[C@H]1CCc2c(O)cccc2C1 | inactive | – | inactive | inactive | inactive | inactive | 0.12 µM (active) | 10.3 µM (active) | inactive | inactive | inactive | 0.365 µM (active) | – | – | inactive | inactive | – | inactive | inactive | inactive
9 | CSc1ccc(/C=C2/C(C)=C(CC(=O)O)c3cc(F)ccc32)cc1 | inactive | inactive | – | – | inactive | inactive | – | – | – | inactive | – | – | – | – | inactive | – | inactive | inactive | inactive | –
10 | CCCCOC(=O)c1ccccc1C(=O)OCC(CC)CCCC (configuration not stated) | 43.3 µM (active) | inactive | – | inactive | – | inactive | inactive | inactive | inactive | inactive | inactive | inactive | inactive | inactive | – | – | inactive | inactive | inactive | inactive
11 | O=C(/C=C/c1ccc([N+](=O)[O-])cc1)c1ccccc1 | 54.6 µM (active) | – | inactive | inactive | inactive | 20.5 µM (active) | inactive | inactive | inactive | – | inactive | inactive | – | – | inactive | – | inactive | inactive | inactive | inactive
12 | O=C(Nc1cccc(C(F)(F)F)c1)c1cc(Br)cc(Br)c1O | 9.69 µM (active) | inactive | – | – | 9.13 µM (active) | – | inactive | inactive | inactive | inactive | – | inactive | – | – | 61.1 µM (active) | – | inactive | inactive | inactive | –
13 | CCCCC(CC)CN=C(N)NC(N)=NCCCCCCN=C(N)NC(N)=NCC(CC)CCCC (configuration not stated) | inactive | – | inactive | inactive | 22.3 µM (active) | 17.8 µM (active) | – | 0.918 µM (active) | inactive | 13.3 µM (active) | 19.9 µM (active) | 18.3 µM (active) | – | – | 29.8 µM (active) | – | – | inactive | inactive | –
14 | NC(=O)C1(N2CCCCC2)CCN(CCCN2c3ccccc3CCc3ccc(Cl)cc32)CC1 | inactive | inactive | – | inactive | inactive | inactive | – | inactive | inactive | 0.376 µM (active) | – | 0.103 µM (active) | – | – | – | – | inactive | inactive | inactive | –
15 | O=C(O)CN1C(=O)c2cccc3cccc(c23)C1=O | inactive | inactive | – | inactive | inactive | inactive | inactive | inactive | inactive | inactive | – | inactive | inactive | inactive | inactive | – | inactive | – | inactive | inactive
16 | Cc1ccc(Nc2nccc(N(C)c3ccc4c(C)n(C)nc4c3)n2)cc1S(N)(=O)=O | 4.22 µM (active) | inactive | – | inactive | – | – | inactive | inactive | – | – | – | inactive | inactive | – | 26.6 µM (active) | – | – | – | – | –
17 | CCC(=O)OCCc1ccccc1 | inactive | inactive | – | inactive | inactive | inactive | inactive | – | inactive | inactive | inactive | inactive | inactive | – | inactive | – | – | inactive | inactive | inactive
